In PubChem BioAssay (NCI):
The panel holds about 83,000 compounds, 20% with a hit somewhere; the sample as a whole holds those more often.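 Growth was measured after 48 h exposure to one concentration of compound in 96-well plates. Values under 10 count as active.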 Values without a mark were called inactive. Calls of active or inactive are those of the source.

Columns and labels:
Experiment in all cases: NCI-60 one-dose screen, 48 h (100 = growth as untreated, 0 = no growth, -100 = all killed)
Details in all cases: 10 µM unless noted
NCI-H23 lung = test system: NCI-H23 lung
NCI-H226 lung = test system: NCI-H226 lung
NCI-H322M lung = test system: NCI-H322M lung
HOP-62 NSCLC = test system: HOP-62 NSCLC
NCI-H460 lung = test system: NCI-H460 lung
HOP-92 NSCLC = test system: HOP-92 NSCLC
A549/ATCC NSCLC = test system: A549/ATCC NSCLC
786-0 renal = test system: 786-0 renal
COLO 205 colon = test system: COLO 205 colon
DU-145 prostate = test system: DU-145 prostate
K-562 leukemia = test system: K-562 leukemia
MALME-3M melanoma = test system: MALME-3M melanoma
MDA-MB-231 breast = test system: MDA-MB-231 breast
SF-268 CNS = test system: SF-268 CNS
SF-295 CNS = test system: SF-295 CNS
SF-539 CNS = test system: SF-539 CNS
UACC-257 melanoma = test system: UACC-257 melanoma
M14 melanoma = test system: M14 melanoma
RXF 393 renal = test system: RXF 393 renal

| Structure (SMILES) | growth (NCI-H23 lung) | growth (NCI-H226 lung) | growth (NCI-H322M lung) | growth (HOP-62 NSCLC) | growth (NCI-H460 lung) | growth (HOP-92 NSCLC) | growth (A549/ATCC NSCLC) | growth (786-0 renal) | growth (COLO 205 colon) | growth (DU-145 prostate) | growth (K-562 leukemia) | growth (MALME-3M melanoma) | growth (MDA-MB-231 breast) | growth (SF-268 CNS) | growth (SF-295 CNS) | growth (SF-539 CNS) | growth (UACC-257 melanoma) | growth (M14 melanoma) | growth (RXF 393 renal) |
| --- | --- | --- | --- | --- | --- | --- | --- | --- | --- | --- | --- | --- | --- | --- | --- | --- | --- | --- | --- |
| O=C1Nc2ccc(Cl)cc2[C@@](C#CC2CC2)(C(F)(F)F)O1 | 87.8% | 81.4% | 80.9% | 104% | 102% | 93.2% | 70.7% | 96.6% | 127% | 104% | 67.3% | 93.4% | 86.5% | 117% | 82% | 104% | 79.9% | 86.2% |  |
| Clc1ccc(C2c3ccccc3-c3nccn32)c(Cl)c1 (stereo not drawn) | 40% | 66.6% | 88.1% | 78.2% | 88.5% | -2.6% (active) | 79.6% | 80.8% | 97.2% | 92.4% | 35.5% | 83.8% | 84.1% | 99.3% | 41.7% | 88.5% | 80.5% | 65% |  |
| FCc1ncc(-c2ccc(C(F)(F)F)cc2)c(NC2CCCCCC2)n1 | 10.9% [100 µM] | 34.4% [100 µM] | 36.3% [100 µM] | 31.2% [100 µM] | -28.9% [100 µM] (active) | -31.7% [100 µM] (active) | 7.62% [100 µM] (active) | -13.7% [100 µM] (active) | -21% [100 µM] (active) | -27.6% [100 µM] (active) | -2.97% [100 µM] (active) | -16.9% [100 µM] (active) | 0% [100 µM] (active) | -0.671% [100 µM] (active) | -40.9% [100 µM] (active) |  | -6.1% [100 µM] (active) | 2.44% [100 µM] (active) | 1.22% [100 µM] (active) |
| Nc1nc2c(nnn2Cc2ccc(Cl)c(Cl)c2)c(=O)[nH]1 | 104% | 96.5% | 82.4% | 90.4% | 104% | 75.5% | 103% | 97.3% | 98.5% | 116% | 83.3% | 107% | 94.5% | 96.6% |  | 98.3% | 98.9% | 103% | 107% |
| CNc1nc(NC2CCCC2)nc(Sc2ccc(OC)cc2)n1 | 39.4% [100 µM] | 46.4% [100 µM] | 68.5% [100 µM] | 53.4% [100 µM] | 10.2% [100 µM] | -42.7% [100 µM] (active) | 20.3% [100 µM] | 13% [100 µM] | 22.5% [100 µM] | 26.5% [100 µM] | 9.58% [100 µM] (active) | -11.9% [100 µM] (active) | -30.9% [100 µM] (active) | 25.7% [100 µM] |  | 49.2% [100 µM] | 31.4% [100 µM] | 16.7% [100 µM] | 32% [100 µM] |
| O=C(CN1CCN(c2ccc(Cl)cc2)CC1)N1CCN(c2nnc(-c3ccc(Cl)cc3)c(-c3ccc(Cl)cc3)n2)CC1 | 85% | 62% | 77.9% | 103% | 75.3% | 60.1% | 15% | 80.6% | 90.8% | 87% | 33% | 114% | 95.1% | 83.4% | 82.3% | 82.3% |  | 74.3% |  |
| COc1ccc(NC(=O)c2ccccc2-c2ccccc2)c(C(N)=O)c1 | 53.7% | 70.2% | 58.7% | 45.3% | 17% | 57.3% | 46.5% | 28.5% | 9.95% (active) | 29.6% | 14.2% | 34.3% | 54.1% | 49.5% | 17.4% | -1.25% (active) | 49.7% | 18.2% |  |
| CCCCCCCSc1ncnc2[nH]ncc12 | 93.9% | 77.4% | 93.9% | 95.7% | 103% | -2.1% (active) | 101% | 76.3% | 93.9% | 89.5% | 88.8% | 120% | 84.4% | 82.3% |  | 87.5% | 104% | 109% | 61.2% |
